From ChEMBL document CHEMBL3988442, “University of Dundee, Small-Polar-MMV Screening Library” (2021)

How the values were obtained:
[1] = target: T1, Aspartate--tRNA(Asp/Asn) ligase (Mycobacterium tuberculosis (strain ATCC 25618 / H37Rv)) (UniProt P9WFW3); assay: Assay for Asp RNA synthetase-1 from Mycobacterium tuberculosis; format: functional; design: scale not given: direction of the effect not stated beside the values; conditions: 30 µM; note: in the data most compounds retested in dose-response had high values
T1 sequence (whole entry): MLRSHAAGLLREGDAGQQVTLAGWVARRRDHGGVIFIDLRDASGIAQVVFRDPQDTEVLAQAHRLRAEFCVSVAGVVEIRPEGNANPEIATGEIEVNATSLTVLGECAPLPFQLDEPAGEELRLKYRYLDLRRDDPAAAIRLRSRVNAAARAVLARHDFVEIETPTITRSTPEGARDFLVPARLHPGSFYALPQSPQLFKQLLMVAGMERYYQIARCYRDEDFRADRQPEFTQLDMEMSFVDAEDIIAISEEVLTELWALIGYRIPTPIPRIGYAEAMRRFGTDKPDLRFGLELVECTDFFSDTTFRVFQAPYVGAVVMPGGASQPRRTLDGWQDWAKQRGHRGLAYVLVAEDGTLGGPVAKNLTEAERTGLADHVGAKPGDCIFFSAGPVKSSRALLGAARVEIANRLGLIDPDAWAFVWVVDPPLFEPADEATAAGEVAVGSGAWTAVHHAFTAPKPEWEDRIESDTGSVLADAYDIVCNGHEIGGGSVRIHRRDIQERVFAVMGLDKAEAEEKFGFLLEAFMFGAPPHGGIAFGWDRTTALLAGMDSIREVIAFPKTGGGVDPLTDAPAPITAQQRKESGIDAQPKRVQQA

[2] = target: Shiga toxin 2 (Escherichia coli O157:H7) (UniProt P09385+P09386); assay: E. coli 0.157:H7 Shiga Toxin SOP - stx2 screening assay; format: functional; design: scale not given: direction of the effect not stated beside the values; conditions: 30 µM

Row | SMILES | Percent Effect [1] [%] | Percent Effect [2] [%]
1 | Cc1cc(-c2nnn(CCNS(C)(=O)=O)n2)ccc1F | -2.07 | -10.6
2 | COc1cccc(CN2CCC(c3nccn3C(C)C)CC2)c1 | 1.9 | -26.4
3 | O=C(c1ccsc1)N1CC[C@H]2C[C@@H](c3nnc(C4CC4)o3)O[C@@H]2C1 | 0.51 | -18.9
4 | CCn1cnnc1C1CCN(C(=O)c2cnc3ccccc3n2)CC1 | -1.17 | -10.9
5 | Fc1ccc2c(c1)C(NCc1nnc3n1CCCCC3)CCCO2 (centres undefined) | -3.62 | -12.2
6 | CSCC(C)(O)CNC(=O)c1cc(Br)ccc1Cl (centres undefined) | -0.23 | -13.2
7 | O=S(=O)(CCCN1CCCC1Cn1cncn1)c1ccccc1 (centres undefined) | -1.76 | -32.7
8 | CC(C)c1nccn1C1CCCN(C(=O)c2cnc[nH]2)C1 (centres undefined) | -0.983 | -3.33
9 | CC(C)OCCN(C)C(C)c1cccc(S(N)(=O)=O)c1 (centres undefined) | -3.29 | -16.4
10 | CC(CN1CCC2(CC1)c1nc[nH]c1CCN2S(C)(=O)=O)C(F)(F)F (centres undefined) | 2.76 | 4.49
11 | Cc1noc(C)c1CN(C)C(=O)c1ccc(NC2CC2)nc1 | 5.06 | 26.3
12 | O=C(c1ccc(OCC2CC2)nc1)N1CCCC(n2ccnc2)C1 (centres undefined) | -9.61 | -43.4
13 | COCC1c2c(cnn2CC2CC2)CCN1Cc1ccc(OC)cc1 (centres undefined) | 0.786 | 4.64
14 | CN(CCNC(=O)Nc1ccncc1)C1CCCCC1 | 1.25 | -5.92
15 | CN(C)C(=O)CC1CC2(CCN(C(=O)N(C)C)CC2)Oc2ccccc21 (centres undefined) | 1 | -12.4
16 | O=C(c1cccs1)N1CCC(n2nc(-c3ccco3)ccc2=O)CC1 | -0.968 | 6.63
17 | CCN1C[C@H]2CCN(C(=O)NC3CCCC3)CC[C@H]2S1(=O)=O | -0.232 | -57.6
